Assay [1] can be described thus: Nuclear factor erythroid 2-related factor 2/antioxidant responsive element (Nrf2/ARE) small molecule agonists: luciferase reporter gene qHTS assay in human keratinocytes (AID 1919969). Note: nearly all actives have a fitted effect of over 35% in size. Note: potency is the fitted concentration of half-maximal effect. In general terms: Reporter assays use an easily measured gene product as a stand-in for the process of interest.
For assay [2], the target named is Gonadotropin-releasing hormone receptor (Homo sapiens) (UniProt P30968). Nature of the assay: Human gonadotropin-releasing hormone receptor (GnRHR) small molecule agonists, calcium flux assay in GnRHR-HEK293 cells (AID 1920063). Note: nearly all actives have a fitted effect of over 35% in size. A digest of the protocol:
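HEK293 cells stably expressing human GnRHR were dye-loaded for 1 h at 37 C. Compound was added in agonist mode and fluorescence (Ex/Em 480/540) recorded kinetically for 3 min. Fifteen concentrations, triplicates.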

Assay [3] concerns the target KiSS-1 receptor (Homo sapiens) (UniProt Q969F8). Briefly: Human kisspeptin (KISS1R) small molecule agonists, calcium flux assay in KISS1R-HEK293 cells (AID 1920064; active = well fitted activation curve with a large enough effect in the repeat runs). A digest of the protocol: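 HEK293 cells stably expressing human KISS1R were loaded with calcium dye for 1 h at 37 C, then given compound; fluorescence (Ex/Em 480/540) was read kinetically for 3 min. Fifteen concentrations, triplicate.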
For orientation: Calcium flux is commonly read through the fluorescence of an indicator in the cells.

Assay [4] is described as follows: G protein-coupled receptor (GPCR) small molecule agonists, calcium flux assay: HEK293 wild type cell line counter screen (AID 1920065). An outline of the steps:
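Wild-type HEK293 cells plated 18 h, loaded with calcium dye 1 h at 37 C, then compounds added in agonist mode (ATP as positive control). Kinetic fluorescence Ex/Em 480/540 recorded 3 min at 1 sec intervals; 15 concentrations, triplicate.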

The nature of assay [5]: p53 small molecule agonists, cell-based qHTS assay with human liver microsomes (AID 1963577).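 Note: p53 response element beta-lactamase reporter cells with liver microsomes plus NADPH.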 A digest of the protocol: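 Steps: plate p53RE-bla cells, incubate 5 h at 37 C; add compound in DMSO; add microsomes (0.5 mg/mL final) and NADPH (0.5 mg/mL final); incubate 16 h at 37 C; add LiveBLAzer, 2 h RT; read fluorescence.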
For orientation: Quantitative high-throughput screening tests each substance at several concentrations.

Assay [6] can be described thus: p53 small molecule agonists, cell-based qHTS assay with rat liver microsomes (AID 1963578). An outline of the steps: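 Metabolic activation is supplied by rat liver microsomes with NADPH (each 0.5 mg/mL final). p53RE-bla cells incubate with compound 16 h at 37 C; reporter activity is measured by LiveBLAzer fluorescence.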
A short description of assay [7]: p53 small molecule agonists, cell-based qHTS assay: qHTS cell viability counter screen (AID 1963581). Note: nearly all actives have a fitted effect of over 45% in size. Note: potency is the fitted concentration of half-maximal effect. An outline of the steps: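 p53RE-bla HCT-116 cells, compounds added 5 h after plating and incubated 16 h at 37 C. Cytotoxicity measured in the same wells as intracellular ATP by CellTiter-Glo luminescence after 30 min at room temperature.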
Assay [8] has as its target 5-hydroxytryptamine receptor 2A (Homo sapiens) (UniProt P28223). Nature of the assay: 5-hydroxytryptamine receptor 2A (HTR2A) small molecule antagonists, cell-based qHTS assay (AID 1963586). Note: nearly all actives have a fitted effect of over 45% in size. A digest of the protocol:
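Antagonist-mode intracellular calcium assay: DOI (4 nM) added after 5 min compound pre-incubation at room temperature to dye-loaded HTR2A-CHO cells. Fluorescence followed for 3 min, sampled every second.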

The target is the same in assay [9]. Nature of the assay: 5-hydroxytryptamine receptor 2A (HTR2A) small molecule agonists, cell-based qHTS assay (AID 1963587). Note: nearly all actives have a fitted effect of over 30% in size. Note: potency is the fitted concentration of half-maximal effect. A digest of the protocol: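 Kinetic calcium-flux fluorescence (2 min, 1 sec intervals) after compound addition in agonist mode. HTR2A-CHO cells were cultured 18 h, then dye-loaded 1 h at 37 C.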
The target in assay [10] is Muscarinic acetylcholine receptor M1 (Homo sapiens) (UniProt P11229). Nature of the assay: Cholinergic receptor muscarinic 1 (CHRM1) small molecule antagonists, cell-based qHTS assay (AID 1963588). Note: nearly all actives have a fitted effect of over 40% in size. A digest of the protocol:
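CHRM1-CHO calcium-flux assay, antagonist mode. Cells were seeded 18 h, dye-loaded 1 h at 37 C and given compound for 5 min at RT, then acetylcholine was added at 50nM. FDSS fluorescence was read 3 min; 15 concentrations, three runs.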

The target is the same in assay [11]. Nature of the assay: Cholinergic receptor muscarinic 1 (CHRM1) small molecule agonists, cell-based qHTS assay (AID 1963589). Note: nearly all actives have a fitted effect of over 35% in size. A digest of the protocol:
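CHO cells stably expressing human CHRM1 were loaded with calcium dye for 1 h at 37 C, then compound was added in agonist mode. Intracellular calcium fluorescence was followed kinetically at 1 s intervals. Fifteen concentrations were tested in three independent runs.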

Assay [12] has as its target D(2) dopamine receptor (Homo sapiens) (UniProt P14416). Nature of the assay: Dopamine D2 receptor (DRD2) small molecule agonists, cell-based qHTS assay (AID 1963594). Note: nearly all actives have a fitted effect of over 35% in size. A digest of the protocol: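 cAMP accumulation in DRD2-HEK293 cells measured by HTRF after 1 h detection; compounds added 10 min before NKH477 (200nM […]) forskolin-analogue stimulation, 30 min at room temperature, with Ro20-1724 present at 0.1 mM final.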

The target is the same in assay [13]. Nature of the assay: Dopamine D2 receptor (DRD2) small molecule antagonists, cell-based qHTS assay (AID 1963595; active = well fitted inhibition curve with a large enough effect in the signal ratio in the repeat runs, with a control signal flat; the % refers to the signal ratio). An outline of the steps:
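HEK293 cells stably expressing DRD2, preincubated with 0.1 mM Ro20-1724 and compounds 10 min, were stimulated with 200 nM NKH477 plus 12 nM quinpirole for 30 min at room temperature; cAMP measured by HTRF (665/620 nm).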

Assay [14] in a line: p53 small molecule agonists, cell-based qHTS assay with human liver microsomes: qHTS cell viability counter screen (AID 1963579). Note: nearly all actives have a fitted effect of over 45% in size. An outline of the steps: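 After the 460/530 nm beta-lactamase read, CellTiter-Glo was added to the same wells and luminescence measured after 30 min at room temperature, giving viability of p53RE-bla cells treated 16 h with compounds plus microsomes and NADPH.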

A short description of assay [15]: p53 small molecule agonists, cell-based qHTS assay (AID 1963582; active = well fitted activation curve with a large enough effect in the signal ratio in the repeat runs, not every such curve was filed as active; the % refers to the signal ratio). A digest of the protocol: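 p53RE-bla reporter cells, compounds added in DMSO after 5 h plating, incubated 16 h at 37 C. Beta-lactamase read via 2 h room-temperature LiveBLAzer B/G FRET substrate, fluorescence intensity.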
The nature of assay [16]: cAMP Responsive Elements (CRE) small molecule agonists, cell-based qHTS assay (AID 1963590). A digest of the protocol:
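CRE-bla HEK 293T cells, 2,000/well in DMEM with 10% dialyzed FBS and 25 mM HEPES, pre-incubated 18 h at 37 C, then exposed to compound 3 h at 37 C. Beta-lactamase reporter read with LiveBLAzer B/G FRET substrate after 2 h at room temperature.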

Assay [17] can be described thus: cAMP Responsive Elements (CRE) small molecule antagonists, cell-based qHTS assay (AID 1963591; active = well fitted inhibition curve with a large enough effect in the signal ratio in the repeat runs, not every such curve was filed as active; the % refers to the signal ratio). A digest of the protocol:
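CRE-bla HEK293T cells plated 18 h, then given compound plus NKH477 at 0.25 uM final for 3 h at 37C. Beta-lactamase reporter read with LiveBLAzer B/G FRET substrate after 2 h at room temperature.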

The target of assay [18] is Beta-2 adrenergic receptor (Homo sapiens) (UniProt P07550). Nature of the assay: Adrenergic beta2 receptor (ADRB2) small molecule antagonists, cell-based qHTS assay (AID 1963592). Note: nearly all actives have a fitted effect of over 50% in size. Note: potency is the fitted concentration of half-maximal effect. An outline of the steps: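 Cells (CHO, stable ADRB2 overexpression) incubated 18-20hr at 37C; compounds added from DMSO; agonist mix (1nM isoproterenol, 100uM IBMX, 25uM Ro-20-1724) added; 0.5hr RT; d2-cAMP and anti-cAMP-cryptate added; 1hr RT; 665/615 nm read.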

The target is the same in assay [19]. Nature of the assay: Adrenergic beta2 receptor (ADRB2) small molecule agonists, cell-based qHTS assay (AID 1963593).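 Note: CHO cells stably overexpressing human ADRB2.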 A digest of the protocol:
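CHO cells stably over-expressing ADRB2 were plated overnight at 37C, then dosed with compounds plus a stimulation mix containing 100uM IBMX and 25uM Ro-20-1724 for 0.5hr at room temperature. cAMP was measured by HTRF competition, 1hr.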

A short description of assay [20]: p53 small molecule agonists, cell-based qHTS assay with rat liver microsomes: qHTS cell viability counter screen (AID 1963580). Note: nearly all actives have a fitted effect of over 45% in size. A digest of the protocol:
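Intracellular ATP, by CellTiter-Glo luminescence, defines viability. HCT-116 p53RE-bla cells, 4,000 per well, were compound-treated in the presence of rat liver microsomes and NADPH for 16 h at 37 C.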

The structures appear in SMILES notation. Results filed as inconclusive are left out. Activity calls are given as the source filed them. Unless noted, calls come from the whole dose curve.

Chain of KiSS-1 receptor (Homo sapiens) (Q969F8 whole entry, looked up): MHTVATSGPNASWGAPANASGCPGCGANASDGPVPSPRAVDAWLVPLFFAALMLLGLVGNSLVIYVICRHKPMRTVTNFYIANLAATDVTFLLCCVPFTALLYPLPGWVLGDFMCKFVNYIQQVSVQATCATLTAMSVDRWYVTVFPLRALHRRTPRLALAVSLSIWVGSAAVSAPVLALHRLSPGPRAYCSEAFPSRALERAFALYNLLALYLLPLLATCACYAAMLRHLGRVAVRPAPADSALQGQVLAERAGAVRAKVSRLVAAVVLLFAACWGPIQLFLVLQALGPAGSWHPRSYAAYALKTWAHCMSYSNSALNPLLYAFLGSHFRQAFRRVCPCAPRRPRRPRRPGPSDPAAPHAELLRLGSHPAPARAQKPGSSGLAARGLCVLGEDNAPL
Chain of 5-hydroxytryptamine receptor 2A (Homo sapiens) (P28223 whole entry, looked up): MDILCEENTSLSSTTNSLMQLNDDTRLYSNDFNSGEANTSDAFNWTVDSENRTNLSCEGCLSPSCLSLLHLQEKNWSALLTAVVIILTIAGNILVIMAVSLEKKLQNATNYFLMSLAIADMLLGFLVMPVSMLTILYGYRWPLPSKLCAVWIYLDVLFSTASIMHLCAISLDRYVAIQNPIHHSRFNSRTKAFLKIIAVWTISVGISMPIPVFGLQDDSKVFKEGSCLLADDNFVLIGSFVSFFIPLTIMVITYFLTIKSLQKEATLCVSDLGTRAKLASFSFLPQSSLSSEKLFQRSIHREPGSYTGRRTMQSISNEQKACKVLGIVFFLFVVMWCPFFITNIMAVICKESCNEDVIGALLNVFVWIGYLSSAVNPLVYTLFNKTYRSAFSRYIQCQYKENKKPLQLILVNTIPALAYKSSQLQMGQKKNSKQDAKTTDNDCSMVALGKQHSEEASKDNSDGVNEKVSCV
Chain of Muscarinic acetylcholine receptor M1 (Homo sapiens) (P11229 whole entry, looked up): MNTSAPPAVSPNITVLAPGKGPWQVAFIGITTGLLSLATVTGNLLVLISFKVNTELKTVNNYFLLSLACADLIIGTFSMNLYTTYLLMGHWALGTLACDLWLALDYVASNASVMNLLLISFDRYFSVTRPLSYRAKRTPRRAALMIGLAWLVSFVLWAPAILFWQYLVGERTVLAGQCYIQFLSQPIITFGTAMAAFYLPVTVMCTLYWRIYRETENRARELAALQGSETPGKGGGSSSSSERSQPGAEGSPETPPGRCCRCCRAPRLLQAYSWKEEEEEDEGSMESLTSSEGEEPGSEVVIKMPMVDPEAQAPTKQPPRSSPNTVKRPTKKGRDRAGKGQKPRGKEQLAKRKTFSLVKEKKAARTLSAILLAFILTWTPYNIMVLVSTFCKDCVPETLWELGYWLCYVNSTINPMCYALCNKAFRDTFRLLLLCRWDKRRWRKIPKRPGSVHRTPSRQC
Chain of Beta-2 adrenergic receptor (Homo sapiens) (P07550 whole entry, looked up): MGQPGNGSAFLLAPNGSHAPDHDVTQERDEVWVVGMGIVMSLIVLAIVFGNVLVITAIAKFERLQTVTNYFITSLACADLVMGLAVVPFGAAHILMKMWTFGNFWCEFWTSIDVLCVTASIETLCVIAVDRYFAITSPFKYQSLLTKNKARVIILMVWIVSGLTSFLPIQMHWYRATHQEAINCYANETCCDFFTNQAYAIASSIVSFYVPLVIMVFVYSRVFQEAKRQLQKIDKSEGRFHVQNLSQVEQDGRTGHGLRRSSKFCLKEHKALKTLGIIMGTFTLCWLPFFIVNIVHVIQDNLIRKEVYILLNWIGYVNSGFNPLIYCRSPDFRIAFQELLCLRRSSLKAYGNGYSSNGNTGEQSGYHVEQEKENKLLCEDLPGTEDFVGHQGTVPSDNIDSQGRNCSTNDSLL
Chain of Gonadotropin-releasing hormone receptor (Homo sapiens) (P30968 whole entry, looked up): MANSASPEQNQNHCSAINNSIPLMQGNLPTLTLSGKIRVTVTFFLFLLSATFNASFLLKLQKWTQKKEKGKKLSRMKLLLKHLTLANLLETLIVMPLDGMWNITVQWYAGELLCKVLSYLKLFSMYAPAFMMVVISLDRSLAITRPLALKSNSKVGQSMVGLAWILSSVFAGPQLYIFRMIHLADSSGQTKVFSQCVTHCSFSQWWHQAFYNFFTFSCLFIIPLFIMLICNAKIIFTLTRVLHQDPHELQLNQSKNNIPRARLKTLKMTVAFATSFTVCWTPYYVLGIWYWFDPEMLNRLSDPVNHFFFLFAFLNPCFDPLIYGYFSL
Chain of D(2) dopamine receptor (Homo sapiens) (P14416 whole entry, looked up): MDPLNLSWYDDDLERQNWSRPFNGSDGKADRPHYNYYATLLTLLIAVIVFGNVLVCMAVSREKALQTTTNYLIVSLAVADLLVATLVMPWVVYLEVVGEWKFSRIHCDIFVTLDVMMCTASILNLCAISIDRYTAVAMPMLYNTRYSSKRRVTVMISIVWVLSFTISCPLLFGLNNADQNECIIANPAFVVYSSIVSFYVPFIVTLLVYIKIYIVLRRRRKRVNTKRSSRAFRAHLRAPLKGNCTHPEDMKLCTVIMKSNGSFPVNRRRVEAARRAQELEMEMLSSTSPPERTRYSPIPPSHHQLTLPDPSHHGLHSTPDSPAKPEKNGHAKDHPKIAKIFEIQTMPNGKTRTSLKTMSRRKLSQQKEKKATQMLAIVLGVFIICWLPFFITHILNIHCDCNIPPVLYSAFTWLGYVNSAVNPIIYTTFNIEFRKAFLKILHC

Take `C[C@]12CC[C@H](O)C[C@H]1CC[C@@H]1[C@@H]2C[C@@H](O)[C@]2(C)[C@@H](C3=CC(=O)OC3)CC[C@]12O`: the Potency in assay [1] was 3.44 µM (active); in [7], 1.82 µM (active). In addition, the Potency entry in assay [2], in assay [3], in [4], in assay [5], in assay [6] and in [8] was “inactive” in each case. The Potency entry in assay [9], in [10], in [11], in [12] and in assay [13] was “inactive” throughout.
As to `Oc1cccc(-c2ccccc2)c1`, the Potency result in assay [1], in assay [2], in assay [3], in assay [4], in [5] and in [6] was “inactive” in each case. Moreover, the Potency entry in assay [14], in assay [7], in [15], in assay [8], in [9] and in assay [11] was “inactive” each time. In addition, the Potency result in assay [16], in [17], in assay [18], in assay [19], in assay [12] and in assay [13] was “inactive” throughout.
`CCc1nn(C)c(C(=O)NCc2ccc(C(C)(C)C)cc2)c1Cl`: the Potency entry in assay [1], in assay [2], in assay [3], in [4], in assay [5] and in [6] was “inactive” each time. For the same molecule, the Potency result in assay [8], in [9], in assay [10], in assay [11] and in assay [18] was “inactive” throughout.
Consider `COc1ccccc1N1CCNCC1`, for which the Potency entry in [1], in assay [2], in assay [3], in [4], in [5] and in assay [6] was “inactive” in each case. Also, the Potency entry in assay [20], in assay [7], in assay [15], in [10], in assay [11] and in assay [16] was “inactive” in each case. For the same molecule, the Potency entry in assay [17] and in assay [13] was “inactive” each time. Also, the Potency in assay [9] is 1.69 µM (active); in assay [18], 13.3 µM (active).
As to `COC(=O)N(C(=O)N1COC2(C(=O)OC)Cc3cc(Cl)ccc3C2=N1)c1ccc(OC(F)(F)F)cc1` (stereo unspecified), the Potency result in [1], in [2], in [3], in [4], in assay [5] and in assay [6] was “inactive” each time. For the same molecule, the Potency entry in [15], in assay [9], in assay [10], in [11], in [16] and in assay [17] was “inactive” in each case. The Potency result in assay [18], in assay [19], in assay [12] and in assay [13] was “inactive” in each case.
Turning to `Cc1c(F)c(F)c(COC(=O)C2C(/C=C(\Cl)C(F)(F)F)C2(C)C)c(F)c1F` (stereo unspecified), the Potency in assay [1] was 30.6 µM (active). The Potency result in assay [2], in [3], in [4], in assay [6], in assay [14] and in assay [20] was “inactive” throughout. In addition, the Potency result in assay [7], in assay [8], in [9], in assay [10], in assay [11] and in [17] was “inactive” each time. Further, the Potency result in [18] and in assay [13] was “inactive” throughout.
In the case of `CCCCc1ccc(O)cc1`, the Potency result in assay [1], in assay [2], in assay [3], in [4], in assay [5] and in assay [6] was “inactive” each time. The Potency result in assay [20], in assay [7], in assay [15], in [8], in assay [9] and in [17] was “inactive” in each case. Also, the Potency entry in assay [18], in assay [19], in [12] and in [13] was “inactive” in each case.
As for `CC(=O)OC1(c2ccccc2)CCN(CCc2ccccc2)CC1`, the Potency entry in [1], in assay [2], in [3], in assay [4], in assay [5] and in [14] was “inactive” throughout. Also, the Potency result in assay [20], in assay [7], in assay [15], in assay [9], in assay [10] and in assay [11] was “inactive” throughout. The Potency result in [17], in [18], in [12] and in assay [13] was “inactive” in each case.

(Values after PubChem BioAssay (Tox21).)
